Outcome and AC50 data for 14 compounds are collected here from PubChem BioAssay (EPA / NIEHS).

Molecules are shown by their SMILES. The source made the active and inactive calls. The calls were made as follows: active = hit-call score of the fitted dose curve at least 0.9, where 1 is the maximum; inactive = score below 0.9.

For orientation: AC50 means the midpoint of the concentration-response curve, whichever way the signal moves.

A short description of this experiment: CCTE_Mundy_HCI_Cortical_Synap_Neur_Matur_NeuriteCount: CCTE's Synaptogenesis and Neurite Maturation Assay in rat cortical cells for Neurite Count, Mundy Lab (AID 2284222). As for the experimental part:
CCTE_Mundy_HCI_Cortical_Synap&Neurite_Matur is a multiplexed, cell-based-readout assay that uses rat primary cortical cells with measurements taken at 288.33 hours after chemical dosing in a microplate: 96-well plate.CCTE_Mundy_HCI_Cortical_Synap_Neur_Matur_NeuriteCount is one of eight components of the CCTE_Mundy_HCI_Cortical_Synap&Neurite_Matur assay. It measures synaptogenesis and neurite maturation related to number of neurites using High Content Imaging of fluorescently labelled markers.[…] Using a type of morphology reporter, loss -of-signal activity can be used to understand developmental effects.
Cells are plated onto 96 well plates and allowed 2 hr for attachment to the substrate. At days in vitro (DIV) 5, Cytosine Arabinoside (AraC) is added to arrest glial cell growth. Chemicals are dosed and a media change is performed at DIV 7 of differentiation and is continued through DIV 12 when the experiment is terminated. Cells are fixed with […] and Hoechst Dye. Cells are stained using Millipore Mouse anti-MAP2MAB3418 (1:800) and Millipore Rabbit anti-Synaptophysinsc-1750 (1:250) primary antibodies and Alexa Fluor-488 goat anti-mouse and AlexaFluor-546 goat anti-rabbit secondary antibodies to label neuronal cell nuclei, synapses and neurites. A Cellomics ArrayScan VTi HCS Reader is used for automated image acquisition and analysis of neurite outgrowth.
Consider `C[C@@H]1CCO[C@H]2Cn3cc(C(=O)NCc4ccc(F)cc4F)c(=O)c(O)c3C(=O)N12`, for which the compound was classed as inactive.

`F`: the outcome was inactive.

In the case of `CCCCCC(C)(CC)C(=O)NC` (centres undefined), the outcome was inactive.

As to `CC(C)c1nn(C(=O)NC(C)(C)C)c(=O)n1N`, the compound was called inactive.

In the case of `CC(CNC(=S)[S-])NC(=S)[S-].[Zn+2]` (centres undefined), the concentration at half-maximal activity (AC50) was 76.9 µM (active).

For `C[C@@H]1CC[C@@H](C(C)(C)O)[C@H](O)C1`, the outcome was inactive.

Consider `BrC1CC(Br)CC(Br)CC(Br)CC(Br)CC(Br)C1` (centres undefined), for which the AC50 was 4.27 µM (active).

Consider `Cc1[nH]n(C)c(=O)c1C(=O)c1ccc(C(F)(F)F)cc1S(C)(=O)=O`, for which the compound was classed as inactive.

Regarding `CC(=O)N[C@@H](CC(=O)O)C(=O)O`, the call was inactive.

Take `CC(C)O`: the compound was classed as inactive.

As for `[O]=[V]([OH])([OH])[OH]`, the AC50 is 78.5 µM (active).

`CCCCCC=C(C)C(CC)CCO` (centres undefined): the compound was called inactive.

Take `O=C1CC2(CCCC2)CC(=O)N1CCCCN1CCN(c2ncccn2)CC1`: the compound was called inactive.

As to `CCc1ccccc1`, the outcome was inactive.
